A short description of test [1]: ATG_CRE_CIS: Attagene CIS-FACTORIAL HepG2 Assay for human cAMP Responsive Element (CRE) binding protein 3 (AID 2282926). Particulars: HepG2 CRE cis-reporter, Attagene multiplexed mRNA; actives raise or lower the signal. In outline:
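Cells carrying cis-regulated reporter constructs respond through their own endogenous factors. After 24 h treatment, RNA is reverse-transcribed, amplified, labelled and sized by capillary electrophoresis; up- and down-regulation are both scored against vehicle.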

Test [2] addresses CCAAT/enhancer-binding protein beta (Homo sapiens) (UniProt P17676). In words: ATG_C_EBP_CIS: Attagene CIS-FACTORIAL HepG2 Assay for human CCAAT/Enhancer Binding Protein (C/EBP) beta (AID 2282927). To be noted: HepG2 Attagene cis-factorial transcription factor reporter; actives raise or lower the signal. The method in brief: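 Changes in reporter mRNA, rather than exogenous chimeric receptor activity, reflect native C/EBP signalling in transfected HepG2 cells dosed for 24 h; transcripts are detected by RT-PCR and capillary electrophoresis.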

Test [3] in a line: ATG_CMV_CIS: Attagene CIS-FACTORIAL HepG2 Assay for human CMV (Internal Marker) (AID 2282928).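 Also: endpoint acts as a background internal control marker rather than a target.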 Particulars: HepG2 CMV promoter reporter, transcription factor profiling; actives raise or lower the signal. The method in brief: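 Readout: fluorescent reporter cDNA fragments separated by capillary electrophoresis after RT-PCR and HpaI cut. Cells: HepG2 carrying transfected cis-promoter reporter constructs, dosed 24 h. Endpoint serves as background internal-marker control, fit bidirectionally versus DMSO.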

The nature of test [4]: ATG_DR4_LXR_CIS: Attagene CIS-FACTORIAL HepG2 Assay for human Liver X Receptor (LXR), DR4 submotif (AID 2282929). To be noted: HepG2 Attagene DR4 cis-reporter, mRNA transcription; actives raise or lower the signal. The method in brief: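 Total RNA from 24 h-treated, MRTU-transfected HepG2 cells underwent reverse transcription, PCR, fluorescent primer extension and restriction digestion before capillary electrophoresis. Both increases and decreases in reporter signal were fitted against DMSO.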

The target of test [5] is Aryl hydrocarbon receptor (Homo sapiens) (UniProt P35869). In words: ATG_Ahr_CIS: Attagene CIS-FACTORIAL HepG2 Assay for human Aryl Hydrocarbon Receptor (Ahr) (AID 2282930). To be noted: HepG2 AhR cis-factorial reporter transcription; actives raise or lower the signal. The method in brief:
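HepG2, transient MRTU (cis) transfection, 24 h exposure. RNA → cDNA → PCR → 6-FAM primer extension → HpaI 2 h 37 C → CE. Fit: bidirectional, DMSO baseline.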

Test [6] in a line: ATG_AP_1_CIS: Attagene CIS-FACTORIAL HepG2 Assay for human Activator Protein 1 (AP-1) (AID 2282931). Particulars: HepG2 Attagene cis-factorial AP-1 reporter mRNA; actives raise or lower the signal. In outline:
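HepG2, transient cis-reporter transfection; 24 h; readout RT-PCR/CE fluorescence; DMSO baseline, gain and loss fitted.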

A short description of test [7]: ATG_AP_2_CIS: Attagene CIS-FACTORIAL HepG2 Assay for human Activator Protein 2 (AP-2) (AID 2282932). Particulars: HepG2 AP-2 cis-reporter, Attagene transcription factor profiling; actives raise or lower the signal. In outline:
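Endogenous transcription factor activity is reported through transfected multiplex reporter constructs in HepG2, after 24 h of compound exposure. Transcripts were quantified by RT-PCR and capillary electrophoresis of fluorescent fragments. Bidirectional fit against DMSO.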

Test [8] in a line: ATG_BRE_CIS: Attagene CIS-FACTORIAL HepG2 Assay for human Bone Morphogenetic Protein (BMP) Response Element (BRE) (AID 2282933). To be noted: HepG2 BMP response element reporter, Attagene transcription factor profiling; actives raise or lower the signal. The method in brief: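 After a 24 h chemical treatment, transiently transfected HepG2 cells were lysed for RNA; reporter transcripts were quantified by fluorescent RT-PCR and capillary electrophoresis, normalised to DMSO.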

The target in test [9] is Retinoic acid receptor alpha (Homo sapiens) (UniProt P10276). Description: ATG_DR5_RAR_CIS: Attagene CIS-FACTORIAL HepG2 Assay for human Retinoic Acid Receptor Alpha (RARE), DR5 submotif (AID 2282934).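 As to AC50: reporter responds to endogenous RAR alpha beta and gamma in HepG2 not RARA alone.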 To be noted: HepG2 Attagene cis-factorial RARE DR5 reporter, mRNA; actives raise or lower the signal. The method in brief:
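HepG2, transient cis-reporter transfection, 24 h exposure. mRNA readout: RT-PCR, FAM label, HpaI cut, capillary electrophoresis. DMSO baseline, gain/loss fitting.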

Test [10] concerns the target Transcription factor E2F1 (Homo sapiens) (UniProt Q01094). Description: ATG_E2F_CIS: Attagene CIS-FACTORIAL HepG2 Assay for human E2F Transcription Factor 1 (AID 2282935). To be noted: HepG2 Attagene cis-reporter, E2F reporter RNA transcripts; actives raise or lower the signal. The method in brief: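 Gain or loss of reporter transcript, fitted against DMSO, reflects E2F1-driven transcription. Transiently transfected HepG2 dosed 24 h before RNA isolation. Quantified by fluorescent RT-PCR products separated by capillary electrophoresis.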

This note sets out measurements from PubChem BioAssay (EPA / NIEHS).

The structures appear in SMILES notation. Values joined by “and” are separate entries in the source; they are usually repeats but may differ in a detail not shown here. Equal values may be shown once. A structure can be active in one record and inactive in another. Active and inactive are the calls of the source. The calls were made as follows: active = hit-call score of the fitted dose curve at least 0.9, where 1 is the maximum; inactive = score below 0.9.

One may read the AC50 as the concentration giving half of the maximal activity seen.

CCAAT/enhancer-binding protein beta (Homo sapiens), sequence (P17676 whole entry, looked up): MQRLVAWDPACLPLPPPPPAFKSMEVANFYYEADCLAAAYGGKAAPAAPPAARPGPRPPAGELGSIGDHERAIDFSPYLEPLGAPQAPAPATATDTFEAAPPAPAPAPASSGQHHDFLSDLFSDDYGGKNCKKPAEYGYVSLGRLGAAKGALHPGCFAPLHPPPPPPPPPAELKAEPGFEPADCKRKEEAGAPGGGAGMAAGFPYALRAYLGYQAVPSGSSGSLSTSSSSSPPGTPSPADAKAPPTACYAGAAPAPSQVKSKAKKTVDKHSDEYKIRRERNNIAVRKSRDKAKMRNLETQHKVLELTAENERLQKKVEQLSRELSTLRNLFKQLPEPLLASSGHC
Transcription factor E2F1 (Homo sapiens), sequence (Q01094 whole entry, looked up): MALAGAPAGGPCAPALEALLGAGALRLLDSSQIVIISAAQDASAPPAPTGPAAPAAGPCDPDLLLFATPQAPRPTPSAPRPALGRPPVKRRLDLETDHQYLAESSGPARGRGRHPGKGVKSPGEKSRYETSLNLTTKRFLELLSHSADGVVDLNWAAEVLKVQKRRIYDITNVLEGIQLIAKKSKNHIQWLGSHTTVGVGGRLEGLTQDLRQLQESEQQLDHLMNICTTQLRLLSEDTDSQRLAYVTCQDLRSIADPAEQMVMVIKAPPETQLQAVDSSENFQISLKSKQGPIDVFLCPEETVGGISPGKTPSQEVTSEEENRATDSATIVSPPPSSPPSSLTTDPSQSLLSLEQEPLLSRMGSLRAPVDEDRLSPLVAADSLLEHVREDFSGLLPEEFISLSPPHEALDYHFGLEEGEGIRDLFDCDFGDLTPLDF
Aryl hydrocarbon receptor (Homo sapiens), sequence (P35869 whole entry, looked up): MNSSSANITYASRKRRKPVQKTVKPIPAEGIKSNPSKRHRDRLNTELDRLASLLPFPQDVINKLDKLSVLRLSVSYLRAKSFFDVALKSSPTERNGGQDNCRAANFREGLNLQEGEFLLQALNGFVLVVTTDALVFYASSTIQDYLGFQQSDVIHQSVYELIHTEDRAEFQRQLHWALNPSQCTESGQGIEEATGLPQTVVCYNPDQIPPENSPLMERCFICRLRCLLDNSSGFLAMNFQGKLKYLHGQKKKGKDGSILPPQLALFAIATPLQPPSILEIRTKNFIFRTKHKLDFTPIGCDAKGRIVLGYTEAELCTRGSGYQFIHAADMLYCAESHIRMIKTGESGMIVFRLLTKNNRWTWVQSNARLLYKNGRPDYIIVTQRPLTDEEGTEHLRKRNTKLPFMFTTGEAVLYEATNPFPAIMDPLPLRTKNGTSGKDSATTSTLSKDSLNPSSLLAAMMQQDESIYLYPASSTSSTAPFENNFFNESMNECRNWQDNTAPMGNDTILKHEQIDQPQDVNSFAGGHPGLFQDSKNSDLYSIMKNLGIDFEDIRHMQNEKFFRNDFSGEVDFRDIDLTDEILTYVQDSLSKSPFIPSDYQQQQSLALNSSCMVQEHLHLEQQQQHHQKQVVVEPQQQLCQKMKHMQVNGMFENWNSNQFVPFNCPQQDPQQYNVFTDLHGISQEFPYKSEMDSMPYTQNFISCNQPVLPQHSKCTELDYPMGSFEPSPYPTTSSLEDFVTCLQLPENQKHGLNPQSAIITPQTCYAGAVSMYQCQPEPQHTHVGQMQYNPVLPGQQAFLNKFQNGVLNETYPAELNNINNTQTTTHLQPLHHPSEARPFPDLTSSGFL
Retinoic acid receptor alpha (Homo sapiens), sequence (P10276 whole entry, looked up): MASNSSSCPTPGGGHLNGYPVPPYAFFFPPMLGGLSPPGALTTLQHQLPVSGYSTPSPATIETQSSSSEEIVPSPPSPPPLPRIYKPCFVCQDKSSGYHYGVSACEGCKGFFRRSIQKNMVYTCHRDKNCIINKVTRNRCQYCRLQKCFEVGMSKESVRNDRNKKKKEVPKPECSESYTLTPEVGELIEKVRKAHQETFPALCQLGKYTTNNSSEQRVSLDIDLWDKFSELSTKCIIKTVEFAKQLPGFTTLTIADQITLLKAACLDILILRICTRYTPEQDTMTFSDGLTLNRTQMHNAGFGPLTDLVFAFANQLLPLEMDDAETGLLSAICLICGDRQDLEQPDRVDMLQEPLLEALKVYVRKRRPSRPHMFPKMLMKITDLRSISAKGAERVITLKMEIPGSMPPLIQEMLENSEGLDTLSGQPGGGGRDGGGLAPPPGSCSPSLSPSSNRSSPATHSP

On to `CO/C=C(/C(=O)OC)c1ccccc1COc1cccc(C(F)(F)F)n1`, for which the molecule was classed as inactive in [1], in test [2], in test [3], in test [5], in test [6] and in test [7]. In addition, the outcome in test [9] and in test [10] was inactive. Further, the AC50 in test [4] was 7.46 µM (active); in test [8], 20.2 µM (active).
On to `Oc1ccc(Cl)cc1Cl`, for which the result in test [1], in test [2], in test [3], in test [4], in [5] and in test [6] was inactive. Moreover, the molecule was called inactive in test [7], in test [8], in [9] and in [10].
With `Nc1ccc(-c2ccc(N)cc2)cc1`, the call in [1], in test [2], in test [3], in test [4], in [5] and in test [6] was inactive. The molecule was classed as inactive in [7], in [8], in test [9] and in [10].
Regarding `Clc1ccc(Cl)cc1`, the result in test [1], in test [2], in test [3], in test [4], in [5] and in test [6] was inactive. The molecule was classed as inactive in test [7], in test [9] and in test [10].
Consider `CC(C)(c1ccccc1)c1ccc(O)cc1`, for which the AC50 is 33.4 µM (active) and 38.9 µM (active) in test [1]; 23.8 µM (active) and 38.4 µM (active) and 43 µM (active) in test [3]; 40.4 µM (active) [middle of 4 runs] in [4]; 45.8 µM (active) [middle of 4 runs] in test [6]; 33.4 µM (active) in test [7]; 1.8 µM (active) and 11.7 µM (active) in [9]. Further, the AC50 in test [10] is 56.3 µM (active). For the same molecule, the outcome in test [1], in [3], in [5], in test [7], in [9] and in [10] was inactive.
`ClC(Cl)=C(c1ccc(Cl)cc1)c1ccc(Cl)cc1`: the AC50 in test [1] was 167 µM (active); in [3] it was 57.2 µM (active) [middle of 4 runs]; in test [4] it was 44.6 µM (active) [middle of 4 runs]; in test [5], 19.8 µM (active) and 122 µM (active); in test [6], 100 µM (active) and 64.2 µM (active) and 73.8 µM (active); in [7], 135 µM (active). For the same molecule, the AC50 was 13.2 µM (active) in [9] and 175 µM (active) in [10]. Moreover, the result in test [1], in test [5], in test [7], in [8], in [9] and in test [10] was inactive.
For `O=C(O)C(F)(F)C(F)(F)C(F)(F)C(F)(F)C(F)(F)F`, the molecule was classed as inactive in [1], in test [2], in [3], in test [4], in [5] and in test [6]. In addition, the call in [7], in [9] and in test [10] was inactive.
Regarding `Oc1c(Cl)c(Cl)c(Cl)c(Cl)c1Cl`, the AC50 in test [1] was 19.3 µM (active) and 10.2 µM (active); in test [3] it was 28.7 µM (active) and 8.37 µM (active) and 39.7 µM (active); in test [4], 31.6 µM (active) and 34.8 µM (active); in test [5], 14 µM (active) and 6.01 µM (active) and 874 nM (active); in test [6] it was 13.7 µM (active) and 3.6 µM (active); in [7], 26.1 µM (active). Further, in test [9], the AC50 was 14.1 µM (active). Moreover, the molecule was classed as inactive in test [1], in test [4], in test [6], in [7], in [9] and in [10].
Regarding `Cc1cc2c3c(c1)C(c1ccccc1)=N[C@@H](NC(=O)c1ccncc1)C(=O)N3CC2`, the AC50 in [1] was 100 µM (active); in [3], 100 µM (active); in test [4] it was 161 µM (active). Besides, the outcome in [2], in test [5], in [6], in test [7], in test [8] and in test [9] was inactive. The outcome in [10] was inactive.
`CC(C)(O)C(=O)Nc1ccc([N+](=O)[O-])c(C(F)(F)F)c1`: the AC50 in test [1] was 51 µM (active). In addition, the outcome in test [1], in test [3], in [4], in [5], in test [6] and in [7] was inactive. Moreover, the molecule was called inactive in test [9] and in test [10].
As for `Oc1ccc(C(c2ccc(O)cc2)(C(F)(F)F)C(F)(F)F)cc1`, the AC50 was 11.1 µM (active) and 18.5 µM (active) in test [1]; 7.18 µM (active) and 8.05 µM (active) in [3]; 11.1 µM (active) and 12.8 µM (active) and 8.79 µM (active) in test [4]; 11.1 µM (active) and 5.94 µM (active) and 13.3 µM (active) in test [5]; 11.1 µM (active) [middle of 4 runs] in [6]. The result in test [1], in test [3], in [4], in [5], in [7] and in test [10] was inactive.
`OCC(O)CO`: the result in test [1], in test [2], in test [3], in [4], in test [5] and in [6] was inactive. For the same molecule, the molecule was called inactive in test [7], in test [9] and in test [10]. For the same molecule, the AC50 in test [5] is 33.3 µM (active).
As for `CN(C)CCO`, the result in test [1], in [2], in test [3], in [4], in [5] and in [6] was inactive. For the same molecule, the result in test [7], in test [9] and in test [10] was inactive.
`O=S(=O)(O)C(F)(F)C(F)(F)C(F)(F)C(F)(F)F`: the call in [1], in [2], in [3], in test [4], in test [5] and in test [6] was inactive. Also, the molecule was called inactive in test [7], in test [8], in test [9] and in test [10]. For the same molecule, the AC50 in test [5] was 110 µM (active).
Regarding `NS(=O)(=O)C(F)(F)C(F)(F)C(F)(F)C(F)(F)C(F)(F)C(F)(F)C(F)(F)C(F)(F)F`, the AC50 in test [1] was 44.3 µM (active) and 40.2 µM (active) and 32.2 µM (active); in test [2] it was 36.3 µM (active) and 24.3 µM (active); in [3], 40.4 µM (active) and 227 µM (active) and 21.6 µM (active); in test [4] it was 33.4 µM (active) and 105 µM (active); in test [6], 29.9 µM (active) and 262 µM (active) and 17 µM (active); in [9], 40.4 µM (active) and 29.7 µM (active). In addition, the result in test [2], in [4], in test [5], in test [7], in [9] and in test [10] was inactive.
